The results in this text go back to PubChem BioAssay (Tox21).

Unmarked numbers belong to inactive results. Active and inactive are the calls of the source. Calls follow the shape of the dose curve; as a rule, active = well fitted curve in the direction sought with a large enough effect in the repeat runs; inconclusive = weak or mixed curves; inactive = flat fitted curve, though single readings scatter.
% is scaled to controls: 0 for no effect and ±100 for the full control effect.

The assay is described as follows: qHTS assay to test for compound auto fluorescence at 535 nm (green) in HepG2 cells (AID 720675). Particulars: green autofluorescence 485/535 nm, 1 h; series mostly up to 91.3 µM; fluorescence, % of fluorescein control: at the top concentration. From the text:
National Center for Advancing Translational Sciences [NCATS]
NIH Chemical Genomics Center [NCGC]
U.S. Environmental Protection Agency [EPA]
National Institutes of Environmental Health Sciences [NIEHS]
National Toxicology Program [NTP]
U.S. Food and Drug Administration [FDA]
Compound auto fluorescence often interferes with screening of the compound library against various biological targets and signaling pathways. Some of these compounds may have fluorophoric properties. Such properties may interfere with the assay outputs resulting in false positives and/or negatives. To decrease such complications and ensure the compound activities are relevant in terms of biological response, the Tox21 10K compound library was screened for auto fluorescence.
From the fluorophores used as reporter signals in our screening assays, the auto fluorescence equivalencies of compounds against three fluorophores have been evaluated: Triamterene, Fluorescein and Rose Bengal sodium for blue, green and red fluorescence, respectively. The fluorescence intensities were measured using Excitation/Emission wavelengths at 405/460nm, 485/535nm and 540/590nm for blue, green and red labels, respectively. This assay includes the green fluorescence data.
Tox21 Assay Protocol Summary:
2,000 HepG2 cells in 5 uL of culture medium (MEM containing 10% FBS) per well were dispensed into black wall/clear bottom 1536-well plates using a Multidrop Combi Dispenser (ThermoFisher Scientific, Waltham, MA). The assay plates were incubated overnight at 37 C to allow cell attachment to the well bottom, followed by the transfer of 23 nL compound or DMSO vehicle by a pintool work station (Kalypsys , San Diego, CA). After the assay plates were incubated for 1 hr at 37 C and 5% CO2, fluorescence intensities in the assay plates were measured by an Envision (PerkinElmer, Shelton, CT) plate reader using three labels for measuring blue, green and red fluorescence at […] 460, 535 and 590 nm respectively.
On the technique in general: qHTS replaces the single test concentration by a dilution series.
Regarding `C=C1c2cccc(O)c2C(O)=C2C(=O)[C@]3(O)C(O)=C(C(N)=O)C(=O)[C@@H](N(C)C)[C@@H]3[C@@H](O)[C@H]12`, the fluorescence, % of fluorescein control is -0.0181% [at 18.6 µM].
As for `Oc1cccc(Nc2ccccc2)c1`, the “fluorescence, % of fluorescein control” value is -0.0116% [at 95.7 µM].
In the case of `O=C1CCCCCCCCCCOCCCCO1`, the “fluorescence, % of fluorescein control” value is 0.0195%.
As to `CC(C)C[C@H](NC(=O)[C@H](CCc1ccccc1)NC(=O)CN1CCOCC1)C(=O)N[C@@H](Cc1ccccc1)C(=O)N[C@@H](CC(C)C)C(=O)[C@@]1(C)CO1`, the “fluorescence, % of fluorescein control” value is -0.0768% [at 46 µM].
Regarding `O=C(O)c1cccc(-c2noc(-c3ccccc3F)n2)c1`, the “fluorescence, % of fluorescein control” value is -0.0485% [at 46 µM].
Same read-out and setting: the same measure for `NNC(=O)CP(=O)(c1ccccc1)c1ccccc1`: 0.0383% [at 46 µM].
Take `CCC(C)(C)OC`: the “fluorescence, % of fluorescein control” value was 0.0026%.
As to `C/C=C(/C(=C/C)c1ccc(O)cc1)c1ccc(O)cc1`, the fluorescence, % of fluorescein control is 0.154% [at 18.6 µM].
`CCc1ccccc1`: the “fluorescence, % of fluorescein control” value was 0.097%.
With `CCOc1cccc(-n2cc(C(=O)N3CCN(c4cc(C(=O)O)c5ccccc5c4)CC3)nc2-c2ccc(C)cc2)c1`, the “fluorescence, % of fluorescein control” value was -0.0626%.
Take `C[C@@]12CCC[C@H]1[C@@H]1CC[C@H]3C[C@@H](O)CC[C@]3(C)[C@H]1CC2`: the “fluorescence, % of fluorescein control” value is -0.0944% [at 46 µM].
Still for that read-out and setting: the same measure for `COc1ccccc1NC(=O)c1cc2ccccc2cc1O`: 0.4%; for `O=C(O)C[C@H](NC(=O)OCc1ccccc1)C(=O)O`: 0.0012%.
On to `CC(=O)NC1(c2cccc(F)c2)CCN(CC[C@@]2(c3ccc(Cl)c(Cl)c3)CN(c3ccccc3)C(=O)CO2)CC1`, for which the “fluorescence, % of fluorescein control” value is 0.0015%.
`N#CCCN(CCO)CCO`: the “fluorescence, % of fluorescein control” value is 0.0574%.
On to `CCCCCCNC(=O)n1cc(F)c(=O)[nH]c1=O`, for which the “fluorescence, % of fluorescein control” value was -0.0758% [at 46 µM].
Consider `O=C1c2ccccc2C(=O)N1CCc1noc(-c2ccc(CN3CCCCCC3)s2)n1`, for which the “fluorescence, % of fluorescein control” value is -0.007%.
`C=C(C)CCCC(C)CCO` (stereo not given): the “fluorescence, % of fluorescein control” value was 0.112%.
`O=c1[nH]c2ccc(Cl)cc2o1`: the “fluorescence, % of fluorescein control” value was -0.0035%.
For the molecule `O[C@@H]1CO[C@H]2[C@@H]1OC[C@@H]2O`, the “fluorescence, % of fluorescein control” value is -0.0101% [at 46 µM].
On to `Clc1ccc(Nc2nnc(Cc3ccncc3)c3ccccc23)cc1`, for which the molecule was called inactive.
For `CCCC(C(=O)OCCN(CC)CC)(c1ccccc1)c1ccccc1`, the “fluorescence, % of fluorescein control” value was 0.122% [at 46 µM].
With `C[C@@H](O)[C@H]1C(=O)N2C(C(=O)O)=C([C@H]3CCCO3)S[C@H]12`, the “fluorescence, % of fluorescein control” value was 0.0036% [at 46 µM].
As to `O=[N+]([O-])c1ccc(O/N=C/c2cc(Br)c(O)c(Br)c2)c([N+](=O)[O-])c1`, the “fluorescence, % of fluorescein control” value is -0.0463%.
`C[C@@H]1CC(=O)NN=C1c1ccc(NN=C(C#N)C#N)cc1`: the “fluorescence, % of fluorescein control” value is -0.166% [at 46 µM].
Turning to `O=C(OC(=O)c1ccccc1)c1ccccc1`, the “fluorescence, % of fluorescein control” value was 0.0397% [at 95.7 µM].
For `CCCCCCCCCCC(=O)O`, the “fluorescence, % of fluorescein control” value was 0.0224% [at 95.7 µM].
For `CCCCCCCCC(CCCCCC)C(=O)O` (stereo not given), the “fluorescence, % of fluorescein control” value is -0.134%.
As for `O=C(CCc1ccc(O)cc1)c1c(O)cc(O)cc1O`, the “fluorescence, % of fluorescein control” value was 0.0328% [at 95.7 µM].
Consider `O=C(OCC(O)CO)c1ccccc1Nc1ccnc2cc(Cl)ccc12` (stereo not given), for which the fluorescence, % of fluorescein control is 0.0219% [at 18.6 µM].
Take `CC1CC(C)C(=O)C1=O` (stereo not given): the “fluorescence, % of fluorescein control” value was 0.0343%.
With `NC1[C@H]2CN(c3nc4c(cc3F)c(=O)c(C(=O)O)cn4-c3ccc(F)cc3F)C[C@@H]12` (stereo not given in full), the “fluorescence, % of fluorescein control” value was -0.131% [at 46 µM].
With `O=C=Nc1ccc(Cl)c(Cl)c1`, the “fluorescence, % of fluorescein control” value is -0.0071%.
With `CC1(C)[C@H](C(=O)O)N2C(=O)C[C@H]2S1(=O)=O`, the “fluorescence, % of fluorescein control” value is -0.0513% [at 46 µM].
Turning to `C[C@@H](CN(C)C)CN1c2ccccc2Sc2ccccc21`, the fluorescence, % of fluorescein control is 0.0297% [at 18.6 µM].
As to `Cc1ccccc1S`, the “fluorescence, % of fluorescein control” value is 0.0068%.
Still for that read-out and setting: the same measure for `Brc1cc(Br)c(Oc2cc(Br)c(Br)cc2Br)cc1Br`: -0.0454% [at 46 µM].
As for `CO[C@]1(NC(=O)CSC(F)F)C(=O)N2C(C(=O)O)=C(CSc3nnnn3CCO)CO[C@H]21`, the “fluorescence, % of fluorescein control” value is 0.0089% [at 46 µM].
Consider `CN1C(=O)N(c2ccccc2Br)Cc2cnc(Nc3ccc4c(c3)OCC(CO)O4)nc21` (stereo not given), for which the “fluorescence, % of fluorescein control” value is 0.0411%.
Take `CC(=O)Nc1ccc(C)cc1C`: the “fluorescence, % of fluorescein control” value is 0.0983%.
